Compounds with a hit are over-represented: about 4.3% of the library has one in this group of screens.
HGIII-sPLA2 inh: human group III sPLA2 inhibitors, primary screen, biochemical, QFRET, BODIPY PC-A2 liposome substrate | inhibition, % at 12.2 µM | hit rate 0.56% among 370,000 | AID 743126, 2013 | Group 3 secretory phospholipase A2 (Homo sapiens), Q9NZ20 | QFRET BODIPY PC-A2 liposome hydrolysis, fluorescence;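 active = inhibition above mean plus 3 SD of compounds lying within the high and low control bounds, cut at about 19% in these data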;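 also: 0% = median of test compound wells and 100% = no enzyme DMSO wells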
FAS-TE inh: FAS thioesterase domain inhibitors, primary screen, biochemical, fluorescence intensity, uHTS; Fatty acid synthase (Homo sapiens), P49327; recombinant FAS-TE, OMFH fluorogenic substrate, fluorescence endpoint; inhibition, % at 15 µM; hit rate 0.67% among 360,000; AID 602261, 2012;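 active = compounds whose normalised, plate-corrected inhibition of enzyme fluorescence in the single-dose primary screen is 50% or more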;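 also: 0% = DMSO with enzyme and 100% = substrate without enzyme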
GRIN3A LBD mod: binders of NR3A ligand-binding domain, primary screen, biophysical, differential scanning fluorimetry, uHTS; AID 1259313, 2017; hit rate 2.5% among 340,000; Glutamate receptor ionotropic, NMDA 3A (GRIN3A) ligand-binding domain; Tm shift relative to glycine control, % at 25 µM; NR3A LBD differential scanning fluorimetry, Tm shift; 0% = protein alone, 100% = glycine-bound protein;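 active = melting temperature shift of at least 10% of the positive control shift, at one fixed dose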
ADAM10 inh: human ADAM10 inhibitors, primary screen, biochemical, QFRET, HTS; Disintegrin and metalloproteinase domain-containing protein 10 (Homo sapiens), O14672; recombinant ADAM10, EDANS/DABCYL FRET peptide cleavage, 3 h; inhibition, % at 7 µM; hit rate 0.62% among 370,000;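 active = inhibition above a per-campaign cutoff equal to the mean of compounds falling between control-based bounds plus 3 SD, cut at about 20% in these data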;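 also: 0% = DMSO wells while the 100% control is not disclosed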
ADAM17 inh: ADAM17 inhibitors, primary screen, biochemical, QFRET; Disintegrin and metalloproteinase domain-containing protein 17 (Homo sapiens), P78536; recombinant ADAM17, EDANS/DABCYL FRET peptide cleavage; inhibition, % at 6.95 µM; hit rate 0.83% among 370,000;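 active = inhibition above the mean of compounds lying between control limits plus 3 SD, set per campaign, cut at about 8.5% in these data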;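 also: 0% = DMSO-only wells as the low control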
FAS-TE conf: FAS thioesterase domain inhibitors, confirmation, biochemical, fluorescence intensity, single concentration; shares compounds with FAS-TE inh; inhibition, % at 15 µM; AID 624325, 2012; recombinant FAS-TE, OMFH fluorogenic substrate; hit rate 45% among 2,300;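 active = compounds inhibiting the enzyme by at least 50% at 15 µM in any one of the replicates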;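 also: 0% = enzyme with DMSO only and 100% = wells lacking enzyme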
* hit, by the source's call; i = inactive; · = no result given.

SMILES | HGIII-sPLA2 inh | FAS-TE inh | GRIN3A LBD mod | ADAM10 inh | ADAM17 inh | FAS-TE conf
O=c1[nH]c(C2CCCN(S(=O)(=O)c3cccc(Cl)c3)C2)nc2c1nnn2Cc1ccc2c(c1)OCCO2 (configuration not stated) | -1 | 54* | -4 | 5 | -1 | 16
COC(=O)c1cc2c(c3c4cc(OC)ccc4n(S(=O)(=O)c4ccc(OC)cc4)c13)C(=O)N(Cc1ccccc1)C2 | 11 | · | · | -23 | -7 | ·
O=C(COC(=O)c1cc([N+](=O)[O-])ccc1NCCO)c1ccccc1 | -4 | 59* | -20 | 10 | 6 | 68*
C=CC[C@H](CC(=O)N(CCO)Cc1ccccc1)C(=O)N[C@H](COC(=O)[C@@H](CC=C)CC(=O)OC(C)(C)C)Cc1ccccc1 | -41 | 17 | -6 | 14 | 5 | ·
C[C@H](CO)N1C[C@H](C)[C@H](CN(C)Cc2cccc(F)c2)Oc2ncc(C3=CCCC3)cc2C1=O | -3 | · | · | -22 | -4 | ·
COC(=O)[C@]12C[C@H](CC(=O)N3CCCCC3)C(=O)N(Cc3cccc4ccccc34)C1=C[C@H](C(C)(C)C)O[C@@H]2C | -7 | · | · | 7 | 4 | ·
CCOC(=O)C1CCCN(c2nc3c(C)cccn3c(=O)c2/C=C(\C#N)C(=O)NCc2ccco2)C1 (configuration not stated) | 15 | 52* | 1 | i | i | 54*
O=C(Nc1ccc(S(=O)(=O)N2CCOCC2)cc1)c1cc([N+](=O)[O-])ccc1Cl | 8 | 65* | 3 | 1 | -3 | 42
C/C(=N/Nc1ccc(C(=O)O)cc1)c1ccc2c(c1)Nc1ccccc1S2 | -5 | 52* | 7 | -62 | -11 | 62*
CCOc1ccc(Br)cc1C(=O)N/N=C/c1ccccn1 | -4 | 0 | 1 | -1 | -5 | ·
Cc1ccc(S(=O)(=O)N(C)C)cc1-n1c(SCC(=O)Nc2ccc(F)c(F)c2F)nc2ccccc2c1=O | 3 | 68* | -3 | 15 | 7 | 38
CN1C[C@H](C(=O)N[C@]2(C)O[C@@]3(O)[C@@H]4CCCN4C(=O)[C@H](Cc4ccccc4)N3C2=O)CC2c3cccc4[nH]cc(c34)C[C@H]21 (some centres not stated) | -51 | 56* | -2 | -8 | -7 | 52*
O=C(Nc1ccccc1C(=O)NCC1CC1)c1cccs1 | 4 | · | · | -3 | -5 | ·
O=[N+]([O-])c1ccc(N2CCOCC2)cc1O | 5 | -5 | 1 | 1 | -1 | ·
COc1cc(-c2nc(C(=O)NC3CCCCC3)cc3c2[nH]c2ccccc23)cc(OC)c1OC | -9 | 84* | -1 | -102 | -29 | 10
Cc1cc(C)cc(NC(=O)OC2CC3CC2[C@H]2CCCCN2[C@H]3C)c1 (some centres not stated) | 4 | · | · | -2 | 4 | ·
Cc1ccc(S(=O)(=O)N(C)C[C@H]2OCCCC[C@H](C)Oc3ccc(NC(=O)Nc4cccc5ccccc45)cc3C(=O)N([C@@H](C)CO)C[C@H]2C)cc1 | -6 | 82* | · | -96 | -25 | 6
Cc1ccc(NC(=O)c2ccc3c(c2)CCN3S(C)(=O)=O)cc1 | -1 | -5 | · | -2 | -1 | ·
CN(C)Cc1c(C(=O)N/N=C/c2ccc(OCc3ccc(F)cc3)cc2)nnn1-c1nonc1N | 4 | -2 | 7 | -3 | 1 | ·
Cc1cccn2c(=O)c(/C=C(\C#N)C(=O)NCc3ccco3)c(N3CCCCCC3)nc12 | 3 | 53* | -1 | -57 | -24 | 48
CC(C)CCN(C)C1CCN(C(=O)Nc2ccccc2)CC1 | -2 | · | · | -8 | -1 | ·
Cc1ccc(S(=O)(=O)N2O[C@@H](c3ccccc3)C[C@H]2CON2C(C)(C)CCCC2(C)C)cc1 | 11 | · | · | 4 | 3 | ·
O=[N+]([O-])c1ccc(S(=O)(=O)NN=Cc2ccc(Cl)c(Cl)c2)cc1 | -13 | 81* | 12* | 2 | -3 | 89*
Cc1c(NC(=O)C2CCCN(S(=O)(=O)c3ccc(Br)s3)C2)c(=O)n(-c2ccccc2)n1C (configuration not stated) | 0 | · | · | 1 | 1 | ·
O=C(Nc1cccc(S(=O)(=O)N2CCOCC2)c1)c1cn(-c2ccccc2)nc1-c1ccccc1 | -7 | 51* | 6 | 11 | 3 | 20
SMILES | HGIII-sPLA2 inh | FAS-TE inh | GRIN3A LBD mod | ADAM10 inh | ADAM17 inh | FAS-TE conf
O=C1CC(c2cccc([N+](=O)[O-])c2)c2cc3c(cc2N1)CCC3 (configuration not stated) | -6 | 51* | -2 | 12 | 1 | 33*
CC1(C(=O)Nc2cccc(C(F)(F)F)c2)Cc2c(-c3cccc(C(F)(F)F)c3)ccnc2O1 (configuration not stated) | 7 | 14 | · | -6 | -2 | ·
CCN(CC)CCCNC(=O)c1oc(=O)c2ccccc2c1-c1ccc(C)cc1 | 2 | · | · | -1 | -2 | ·
CN(C)S(=O)(=O)c1cccc(C(=O)N/N=C\c2cccc(C#N)c2)c1 | 3 | · | · | -6 | -2 | ·
CC1CCN(Cc2c(C(=O)N/N=C/c3ccc(OC(C)C)cc3)nnn2-c2nonc2N)CC1 | 7 | 19 | 7 | 1 | -2 | ·
CCN(CC)C(=O)CSC(Nc1ccc(F)cc1)=C(C#N)C#N | -8 | 0 | 3 | 6 | 2 | ·
O=C(NCc1ccc(F)cc1)C(C(=O)NCc1ccc(F)cc1)c1ncc(C(F)(F)F)cc1Cl | 10 | 58* | -1 | 0 | 6 | 62*
Cc1ccc(Nc2c(F)cccc2Cl)c(CC(=O)O)c1 | -24 | · | · | 6 | 1 | ·
CC(=O)OC12CCCN(C1)/C(=C/c1cccc(N(C)C)c1)C2 (configuration not stated) | 11 | · | · | -55 | -14 | ·
COc1cc(CNc2nc(C)c([N+](=O)[O-])c(C)c2C#N)cc(OC)c1OC | 1 | 55* | 2 | -1 | -1 | 59*
CCCCN(C)C(=O)c1ccc2c(c1)NC(=O)C(C)(C)O2 | 3 | · | · | 0 | -2 | ·
O=C1C=C(c2ccc(Cl)c(C(F)(F)F)c2)C[C@@H](c2ccc(Cl)cc2)C1 | -2 | 54* | -16 | 11 | 1 | 33
O=C1C=C(c2ccc(Cl)c(C(F)(F)F)c2)C[C@@H](c2ccc(F)cc2)C1 | 0 | 53* | -13 | 16 | 7 | 32
O=C(CN1C(=O)c2cccc([N+](=O)[O-])c2C1=O)N1CCN(S(=O)(=O)c2ccccc2)CC1 | 6 | 27 | 3 | -4 | 0 | ·

Bioassay records deposited in PubChem by several laboratories.
